Assay [1] has as its target Thyrotropin receptor (Homo sapiens) (UniProt P16473). As to the kind of experiment: qHTS assay to identify small molecule agonists of the thyroid stimulating hormone receptor (TSHR) signaling pathway (AID 1224843; calls by dose curve; also: nearly all actives have a fitted effect of over 45% in size). The settings on record: TSHR-HEK293 cells, cAMP HTRF, agonist mode, 30 min; series mostly up to 92.4 µM. Put shortly:
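HEK293/TSHR, 800 cells/well; cpd 30 min RT; add cAMP-d2 + anti-cAMP-cryptate, 1 h RT; fluorescence read on plate reader. 15-pt titration, n=3.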
On the technique in general: In qHTS, concentration-response curves come from the screen itself.

The nature of assay [2]: qHTS assay to identify small molecule agonists of the hypoxia (HIF-1) signaling pathway - cell viability counter screen (AID 1224844; calls by dose curve; also: nearly all actives have a fitted effect of over 50% in size; also: potency is read from the fitted curve at half-maximal effect). Conditions: HRE-bla ME-180 viability, CellTiter-Glo luminescence, 17 h; series mostly up to 76.8 µM. The essentials:
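HRE-bla ME-180; 0.5% dFBS; cpd 17 h, 37C, 5% CO2; CellTiter-Glo lum., 30 min RT, post-FRET read, same wells.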

A short description of assay [3]: qHTS assay to identify small molecule agonists of the hypoxia (HIF-1) signaling pathway (AID 1224846; active = well fitted activation curve with a large enough effect in the signal ratio in the repeat runs, not every such curve was filed as active; the % refers to the signal ratio). The settings on record: HRE-bla ME-180 cells, beta-lactamase ratio, 17 h; series mostly up to 76.8 µM. The essentials:
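Reporter induction in HRE-bla ME-180 cells is taken as agonism: cells sit 5 hrs after plating, receive compounds or DMSO only, incubate 17 hrs at 37C under 5% CO2, and are loaded with CCF4-AM for beta-lactamase FRET measurement.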

Assay [4] is described as follows: qHTS assay to identify small molecule agonists of H2AX - cell viability counter screen (AID 1224847; calls by dose curve; also: top concentration of the series differs between compounds; nearly all actives have a fitted effect of over 30% in size). The settings on record: CHO-K1 viability, CellTiter-Glo luminescence, 3 h; series mostly up to 154 µM. The essentials:
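Read-out: CellTiter-Glo luminescence, 30 min RT. Cells: wild-type CHO-K1, 1000/well, 10% FBS, plated overnight at 37C. Treatment: 15 concentrations, 3 hr, 37C, 0.76% DMSO.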

Assay [5] can be described thus: qHTS assay to identify small molecule antagonists of the estrogen related receptor (ERR) signaling pathway from Tox21 library (AID 1224848). Also: nearly all actives have a fitted effect of over 50% in size. Conditions: ERR reporter cell line, luciferase antagonist mode, 18 h; series mostly up to 92.4 µM. Put shortly: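 Compounds dissolved in DMSO are pin-transferred onto ERR reporter cells (2,000 per well) that have settled for 6 h at 37 C. Plates then incubate 18 h at 37 C before ONE-Glo luciferase reagent and a luminescence read 30 min later.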

Assay [6] in a line: qHTS assay to identify small molecule agonists of the estrogen related receptor (ERR) signaling pathway from Tox21 library (AID 1224849; calls by dose curve; also: nearly all actives have a fitted effect of over 15% in size). Conditions: ERR reporter cell line, ONE-Glo luciferase, 18 h; at 92.4 µM (top of the series) unless noted. Put shortly:
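Tox21 compounds tested for ERR agonism in an NTP reporter cell line: 18 h treatment at 37 C, then ONE-Glo luminescence.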

Assay [7] is described as follows: qHTS RealTime-Glo MT Cell Viability Assay in HepG2 cells - 24 hour (AID 1224867). Also: nearly all actives have a fitted effect of over 50% in size. Conditions: RealTime-Glo luminescence; series mostly up to 76.8 µM. Put shortly: (§1)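 Real-time, nonlytic viability: 600 HepG2 cells/well mixed with NanoLuc enzyme plus prosubstrate; 5 h settle, compound (DMSO) added by pintool; luminescence monitored over 40 h at 37 C.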
A short description of assay [8]: qHTS RealTime-Glo MT Cell Viability Assay in HEK293 cells - 32 hour (AID 1224868). Also: top concentration of the series differs between compounds; nearly all actives have a fitted effect of over 50% in size. Conditions: RealTime-Glo luminescence; series mostly up to 76.8 µM. Put shortly:
(§2)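 Cells + reagent dispensed (600 cells/well, HEK293) → 5 h at 37 C/5% CO2 → 23 nL compound in DMSO pinned → 40 h at 37 C → luminescence read at 0, 8, 16, 24, 32, 40 h.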

Assay [9] can be described thus: A CellTox Green Cytotoxicity Assay to monitor cytotoxicity in HEK293 cells - 0 hour (AID 1224869). Also: nearly all actives have a fitted effect of over 50% in size. Conditions: CellTox Green fluorescence; series mostly up to 76.8 µM. Put shortly:
(§3)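 Tox21 screen in HEK293: membrane-impermeant cyanine dye fluoresces on binding dead-cell DNA; compound pinned 5 h post-seeding, plates held at 37 C, signal read repeatedly through 40 h.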

The nature of assay [10]: qHTS RealTime-Glo MT Cell Viability Assay in HepG2 cells - 40 hour (AID 1224870). Also: nearly all actives have a fitted effect of over 50% in size. Conditions: RealTime-Glo luminescence; series mostly up to 76.8 µM. The essentials: (§4)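 HepG2 cells (600/well) mixed with RealTime-Glo MT reagent, settled 5 h at 37 C/5% CO2 before compound addition. Nonlytic NanoLuc luminescence from viable-cell prosubstrate reduction read repeatedly during 40 h treatment at 37 C.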

Assay [11] is described as follows: A CellTox Green Cytotoxicity Assay to monitor cytotoxicity in HEK293 cells - 40 hour (AID 1224871). Also: nearly all actives have a fitted effect of over 45% in size. Conditions: CellTox Green fluorescence; series mostly up to 76.8 µM. Put shortly:
as §3

A short description of assay [12]: qHTS RealTime-Glo MT Cell Viability Assay in HEK293 cells - 16 hour (AID 1224872). The settings on record: RealTime-Glo luminescence; series mostly up to 76.8 µM. The essentials:
as §2

Assay [13] can be described thus: qHTS RealTime-Glo MT Cell Viability Assay in HepG2 cells - 8 hour (AID 1224873). Also: nearly all actives have a fitted effect of over 55% in size. Conditions: RealTime-Glo luminescence; series mostly up to 76.8 µM. Put shortly:
as §4

The nature of assay [14]: qHTS RealTime-Glo MT Cell Viability Assay in HEK293 cells - 40 hour (AID 1224874). Also: nearly all actives have a fitted effect of over 50% in size. Conditions: RealTime-Glo luminescence; max response: hits give low values. The essentials: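 HEK293 + NanoLuc + prosubstrate, 600 cells/well; 5 h, 37 C/5% CO2; compound 23 nL in DMSO by pintool; 37 C; luminescence read at 0, 8, 16, 24, 32 and 40 h time points.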
Assay [15] can be described thus: A CellTox Green Cytotoxicity Assay to monitor cytotoxicity in HEK293 cells - 24 hour (AID 1224875). Also: nearly all actives have a fitted effect of over 45% in size. Conditions: CellTox Green fluorescence; series mostly up to 76.8 µM. Put shortly: as §3
A short description of assay [16]: A CellTox Green Cytotoxicity Assay to monitor cytotoxicity in HepG2 cells - 16 hour (AID 1224876). Also: nearly all actives have a fitted effect of over 45% in size. Conditions: CellTox Green fluorescence; series mostly up to 76.8 µM. Put shortly: (§5)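 Measurements at 0, 8, 16, 24, 32 and 40 h of treatment captured CellTox Green fluorescence in HepG2 cells that had been co-plated with reagent and preincubated 5 h at 37 C/5% CO2.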

Assay [17] can be described thus: qHTS RealTime-Glo MT Cell Viability Assay in HepG2 cells - 32 hour (AID 1224877). Also: nearly all actives have a fitted effect of over 55% in size. The settings on record: RealTime-Glo luminescence; series mostly up to 76.8 µM. The essentials: as §1
Assay [18] in a line: A CellTox Green Cytotoxicity Assay to monitor cytotoxicity in HepG2 cells - 40 hour (AID 1224879). Also: nearly all actives have a fitted effect of over 40% in size. The settings on record: CellTox Green fluorescence; series mostly up to 76.8 µM. Put shortly:
as §5

The nature of assay [19]: qHTS assay to identify small molecule agonists of H2AX (AID 1224845; active = well fitted activation curve with a large enough effect in the signal ratio in the repeat runs, not every such curve was filed as active; the % refers to the signal ratio). The settings on record: CHO-K1 phospho-H2AX Ser139 HTRF, 3 h; series mostly up to 154 µM. Put shortly: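 Wild-type CHO-K1 cells, plated overnight, exposed 3hr at 37C to 15 concentrations (0.76% DMSO final). Lysed, then HTRF anti-pH2AX (S139) cryptate and anti-H2AX-d2 antibodies, 24 hr room temperature; 665/620 nm emission read.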

A short description of assay [20]: A CellTox Green Cytotoxicity Assay to monitor cytotoxicity in HepG2 cells - 24 hour (AID 1224878). Also: nearly all actives have a fitted effect of over 45% in size. Conditions: CellTox Green fluorescence; series mostly up to 76.8 µM. The essentials: as §5

Structures are written as SMILES. A number with no mark means an inactive call. Results filed as inconclusive are left out. Active and inactive are the calls of the source. Unless noted, calls follow the shape of the dose curve; as a rule, active = well fitted curve in the direction sought with a large enough effect in the repeat runs; inconclusive = weak or mixed curves; inactive = no such curve, though single readings can be large; an effect the other way counts as inactive or inconclusive.
% is scaled to controls: 0 for no effect and ±100 for the full control effect.

Sequence of Thyrotropin receptor (Homo sapiens) (P16473 whole entry, looked up): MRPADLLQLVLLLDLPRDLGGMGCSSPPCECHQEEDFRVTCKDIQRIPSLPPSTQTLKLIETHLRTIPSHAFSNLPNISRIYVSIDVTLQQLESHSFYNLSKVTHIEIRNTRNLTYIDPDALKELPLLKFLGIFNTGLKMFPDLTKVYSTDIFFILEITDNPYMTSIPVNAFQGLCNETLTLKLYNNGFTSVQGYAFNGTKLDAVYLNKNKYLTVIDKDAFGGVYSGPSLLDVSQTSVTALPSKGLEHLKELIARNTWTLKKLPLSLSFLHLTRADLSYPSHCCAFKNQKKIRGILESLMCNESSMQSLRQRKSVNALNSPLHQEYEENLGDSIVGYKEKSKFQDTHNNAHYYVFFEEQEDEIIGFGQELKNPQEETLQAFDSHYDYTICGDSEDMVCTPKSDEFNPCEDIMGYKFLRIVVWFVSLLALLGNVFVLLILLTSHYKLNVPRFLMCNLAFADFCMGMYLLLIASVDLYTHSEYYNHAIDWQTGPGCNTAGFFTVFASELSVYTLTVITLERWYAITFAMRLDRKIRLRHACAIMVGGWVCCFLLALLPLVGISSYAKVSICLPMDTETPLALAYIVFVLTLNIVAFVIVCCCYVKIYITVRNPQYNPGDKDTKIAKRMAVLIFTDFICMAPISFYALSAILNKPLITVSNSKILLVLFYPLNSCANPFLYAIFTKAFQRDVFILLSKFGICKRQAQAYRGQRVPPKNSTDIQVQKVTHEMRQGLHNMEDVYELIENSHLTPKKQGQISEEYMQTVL

In the case of `COC(=O)/C=C/C(C)=C\C=C\C(C)=C\C=C\C=C(C)\C=C\C=C(C)\C=C\C(=O)O`, the Potency result in assay [1], in assay [2], in assay [4], in [5], in [8] and in assay [9] was “inactive” each time. In addition, the Potency entry in assay [10], in assay [11], in assay [12], in [15], in [16] and in [17] was “inactive” each time. For the same compound, in assay [18], the Potency result was “inactive”. Besides, the result in assay [3], in assay [7] and in [13] was inactive. The activity change, positive = activation in assay [6] was 4.73%. In addition, the max response in assay [14] was 1.87%.
`OCC(O)c1ccccc1` (stereo not given): the Potency entry in [1], in [19], in assay [4], in [8], in [10] and in [11] was “inactive” each time. Also, the Potency result in [12], in assay [15], in [16], in [17] and in assay [18] was “inactive” each time. In addition, the Potency in assay [2] is 38.9 µM (active). In addition, the outcome in assay [7] and in assay [13] was inactive. For the same compound, in [14], the max response was -20.6%.
As to `CCC[Si](OC)(OC)OC`, the Potency result in assay [1], in assay [2], in assay [4], in assay [5], in assay [8] and in assay [9] was “inactive” each time. Moreover, the Potency result in assay [10], in assay [12], in assay [15], in assay [16], in assay [17] and in assay [18] was “inactive” throughout. Besides, the outcome in assay [3], in [7] and in assay [13] was inactive. The activity change, positive = activation in [6] is -6.41%. Further, the max response in assay [14] is -8.66%.
For the compound `NC(=O)c1ccccc1`, the Potency result in [1], in assay [2], in assay [19], in assay [4], in assay [8] and in assay [9] was “inactive” throughout. For the same compound, the Potency entry in assay [11], in assay [12], in [15], in assay [16], in assay [17] and in [20] was “inactive” each time. Moreover, the Potency result in assay [18] was “inactive”. Moreover, the outcome in [7] and in assay [13] was inactive. In addition, the max response in assay [14] is 1.7%.
In the case of `NC(=O)c1cc[n+](CC2=C(C(=O)[O-])N3C(=O)[C@@H](NC(=O)Cc4cccs4)[C@H]3SC2)cc1`, the Potency entry in assay [1], in assay [2], in assay [19], in [4], in [8] and in [9] was “inactive” in each case. Also, the Potency entry in [10], in assay [11], in [12], in assay [15], in [16] and in [17] was “inactive” in each case. Besides, the Potency entry in assay [20] and in assay [18] was “inactive” in each case. Besides, the result in assay [7] and in assay [13] was inactive. In [14], the max response is 4.75%.
On to `NCCOCCOCCN`, for which the Potency entry in assay [1], in assay [19], in [4], in assay [5], in assay [8] and in [9] was “inactive” each time. The Potency result in assay [10], in [11], in assay [12], in assay [15], in assay [16] and in assay [17] was “inactive” in each case. Also, the Potency result in assay [20] and in assay [18] was “inactive” throughout. In [6], the activity change, positive = activation is -4.55%. Also, the call in assay [7] and in [13] was inactive. In [14], the max response was -14%.
Take `C=C[Si](OCC)(OCC)OCC`: the Potency entry in [1], in assay [2], in assay [8], in assay [9], in assay [10] and in [12] was “inactive” throughout. Further, the Potency entry in assay [15], in assay [16], in assay [17] and in assay [18] was “inactive” in each case. For the same compound, the result in assay [3], in [7] and in assay [13] was inactive. For the same compound, the max response in [14] is 11.4%.
For `CC1(C)C(=O)NC(=O)N1CO`, the Potency result in [1], in assay [2], in assay [4], in [8], in assay [9] and in assay [12] was “inactive” throughout. Also, the Potency entry in [15], in assay [16], in [17], in assay [20] and in assay [18] was “inactive” throughout. The result in assay [3], in [7] and in assay [13] was inactive. Also, the max response in assay [14] was 9.14%.

Values taken from PubChem BioAssay (Tox21).
